# In ChEMBL document CHEMBL3988442, “University of Dundee, Small-Polar-MMV Screening Library” (2021):
# What was measured:
# [1] = target: T1, Aspartate--tRNA(Asp/Asn) ligase (Mycobacterium tuberculosis (strain ATCC 25618 / H37Rv)) (UniProt P9WFW3); assay: Assay for Asp RNA synthetase-1 from Mycobacterium tuberculosis; format: functional; set-up: scale not given: direction of the effect not stated beside the values; settings: 30 µM; also: in the data most compounds retested in dose-response had high values
# T1 sequence (whole entry): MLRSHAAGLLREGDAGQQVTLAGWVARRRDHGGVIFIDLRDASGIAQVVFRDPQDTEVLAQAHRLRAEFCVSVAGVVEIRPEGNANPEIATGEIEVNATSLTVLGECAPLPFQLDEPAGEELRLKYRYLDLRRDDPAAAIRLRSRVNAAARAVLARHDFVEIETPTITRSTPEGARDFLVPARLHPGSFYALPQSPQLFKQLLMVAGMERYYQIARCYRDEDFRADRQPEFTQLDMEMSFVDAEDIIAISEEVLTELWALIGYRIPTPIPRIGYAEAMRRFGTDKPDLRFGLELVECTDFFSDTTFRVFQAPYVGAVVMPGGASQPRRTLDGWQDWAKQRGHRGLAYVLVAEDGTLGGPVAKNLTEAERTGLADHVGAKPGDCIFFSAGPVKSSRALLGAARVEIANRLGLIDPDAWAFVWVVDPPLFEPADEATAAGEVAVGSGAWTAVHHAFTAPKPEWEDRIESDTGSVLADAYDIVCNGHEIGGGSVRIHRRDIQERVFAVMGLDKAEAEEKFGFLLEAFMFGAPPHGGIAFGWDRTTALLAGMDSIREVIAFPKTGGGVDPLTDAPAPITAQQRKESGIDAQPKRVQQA
# [2] = target: Shiga toxin 2 (Escherichia coli O157:H7) (UniProt P09385+P09386); assay: E. coli 0.157:H7 Shiga Toxin SOP - stx2 screening assay; format: functional; set-up: scale not given: direction of the effect not stated beside the values; settings: 30 µM
smiles,measurement,setting,value
O=C(Cn1cc(C(=O)O)ccc1=O)Nc1ccc(Cl)cc1F,Percent Effect,[1],-4.96%
same,Percent Effect,[2],-33.4%
CC(C(=O)NCCOc1ccc2c(c1)OCO2)n1cncn1 (centres undefined),Percent Effect,[1],-7.68%
same,Percent Effect,[2],-4.93%
CC(C)c1nccn1-c1cccc(C2CCN(C)CC2)n1,Percent Effect,[1],-1.47%
same,Percent Effect,[2],-33.7%
O=C(NCc1ccoc1)Nc1ccc(CN2CCOC2=O)cc1,Percent Effect,[1],-3.73%
same,Percent Effect,[2],-75.3%
CNC(=O)[C@H]1C[C@@H]2CN(S(=O)(=O)c3ccccc3)C[C@@H]2N1C,Percent Effect,[1],-3.51%
same,Percent Effect,[2],-39.6%
CCc1n[nH]c(C2CN(C(=O)c3cnc[nH]3)CCO2)n1 (centres undefined),Percent Effect,[1],-1.76%
same,Percent Effect,[2],27.7%
Cc1cccc(S(=O)(=O)NCC(C)N2CCN(C)CC2)c1Cl (centres undefined),Percent Effect,[1],1.52%
same,Percent Effect,[2],-12.1%
CCCS(=O)(=O)Nc1ccc2c(c1)OCC(C)(C)C(=O)N2C,Percent Effect,[1],-4.25%
same,Percent Effect,[2],-2.5%
CCNC(=O)N(C)Cc1ccc(SC)c(OC)c1,Percent Effect,[1],4.58%
same,Percent Effect,[2],0.0534%
CN(Cc1cnn(C)c1)C(=O)NCc1csc(Br)c1,Percent Effect,[1],4.08%
same,Percent Effect,[2],32.1%
Cc1noc(C)c1C(=O)NCC(O)c1ccc(F)cc1F (centres undefined),Percent Effect,[1],-2.01%
same,Percent Effect,[2],20.4%
c1cnc2c(C3CCN(Cc4ccsc4)CC3)n[nH]c2n1,Percent Effect,[1],-1.29%
same,Percent Effect,[2],-14.5%
COCCNC(=O)Cn1nc(C(C)C)c2cnn(C(C)(C)C)c2c1=O,Percent Effect,[1],-1.87%
same,Percent Effect,[2],5.6%
Cc1[nH]ccc1C(=O)Nc1cccc(CN2CCC(CO)CC2)c1,Percent Effect,[1],-1.71%
same,Percent Effect,[2],-43.9%
COc1c(C2CCCN2Cc2csc(C(C)C)n2)c(C)nn1C (centres undefined),Percent Effect,[1],-1.4%
same,Percent Effect,[2],-10.7%
Cc1nc(C)n(CC2CCCN2Cc2cn(-c3ccccc3)nn2)n1 (centres undefined),Percent Effect,[1],-2.81%
same,Percent Effect,[2],-8.85%
COCC1CC2(CCN(C(=O)c3cccn3C)CC2)CN1C(C)C (centres undefined),Percent Effect,[1],-3.53%
same,Percent Effect,[2],-6.37%
